Laboratory results: ChEMBL document CHEMBL1201862, “PubChem BioAssay data set” (2004)
In all, about 400,000 compounds went through this assay and about 2,100 (0.53%) were called active. Roughly 14% stayed inconclusive and do not appear here. The sample holds actives, similar compounds and a random draw of the others, so the mix is not that of the screen. The rule behind the calls is not given here.

Target: Ataxin-2 (Homo sapiens) (UniProt Q99700)
Assay: qHTS for Inhibitors of ATXN expression.
Type: functional

Ataxin-2 (Homo sapiens), sequence (Q99700 whole entry): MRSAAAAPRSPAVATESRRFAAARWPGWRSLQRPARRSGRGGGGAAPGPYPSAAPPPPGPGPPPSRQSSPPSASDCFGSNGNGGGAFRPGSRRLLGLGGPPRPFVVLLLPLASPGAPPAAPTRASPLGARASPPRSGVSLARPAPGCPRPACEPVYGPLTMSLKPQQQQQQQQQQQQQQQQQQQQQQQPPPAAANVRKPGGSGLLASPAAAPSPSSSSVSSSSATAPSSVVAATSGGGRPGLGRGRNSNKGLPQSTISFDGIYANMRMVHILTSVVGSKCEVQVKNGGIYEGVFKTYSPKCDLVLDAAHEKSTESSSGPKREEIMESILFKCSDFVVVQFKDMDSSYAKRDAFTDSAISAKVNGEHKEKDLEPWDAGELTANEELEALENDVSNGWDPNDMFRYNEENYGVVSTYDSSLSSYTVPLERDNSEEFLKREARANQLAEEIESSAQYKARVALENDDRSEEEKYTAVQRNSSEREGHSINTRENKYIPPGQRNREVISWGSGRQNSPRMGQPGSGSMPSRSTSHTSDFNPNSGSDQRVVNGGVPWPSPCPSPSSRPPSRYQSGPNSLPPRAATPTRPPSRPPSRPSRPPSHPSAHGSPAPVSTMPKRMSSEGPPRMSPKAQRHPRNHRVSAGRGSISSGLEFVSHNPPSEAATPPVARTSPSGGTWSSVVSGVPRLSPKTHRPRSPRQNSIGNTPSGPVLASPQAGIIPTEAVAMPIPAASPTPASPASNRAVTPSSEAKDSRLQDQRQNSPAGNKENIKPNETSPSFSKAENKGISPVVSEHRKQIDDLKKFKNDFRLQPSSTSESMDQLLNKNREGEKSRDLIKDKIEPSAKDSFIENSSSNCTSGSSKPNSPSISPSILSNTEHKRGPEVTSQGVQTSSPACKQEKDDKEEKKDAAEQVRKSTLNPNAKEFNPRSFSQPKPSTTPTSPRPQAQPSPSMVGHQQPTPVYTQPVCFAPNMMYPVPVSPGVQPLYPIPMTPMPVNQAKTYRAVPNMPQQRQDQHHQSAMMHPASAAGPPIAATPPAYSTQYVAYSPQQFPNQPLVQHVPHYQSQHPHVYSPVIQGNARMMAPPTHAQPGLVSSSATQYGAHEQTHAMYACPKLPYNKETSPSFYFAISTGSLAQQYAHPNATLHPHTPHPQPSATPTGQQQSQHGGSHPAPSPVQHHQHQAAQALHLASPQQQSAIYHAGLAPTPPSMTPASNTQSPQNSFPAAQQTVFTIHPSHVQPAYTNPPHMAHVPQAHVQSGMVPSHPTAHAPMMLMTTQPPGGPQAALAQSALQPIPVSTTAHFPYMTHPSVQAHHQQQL

How did the Potency turn out when `COCCN(Cc1ccccc1)C(=O)c1ccc(C(=O)c2ccccc2)cc1` was run?
Its Potency is “inactive”.

With `Cc1ccc(NC(=O)CSc2nc3ccccc3c(=O)n2CCCN2CCCCC2)cc1C` as the compound, how does the Potency read?
The Potency was 31.6 µM (active).

`CC(=O)c1ccc(/C=C/c2nc3ccccc3n2C)o1` was tested. Which Potency did it give?
Its Potency is “inactive”.

Which Potency does the source give for `O=C(CCl)c1ccc(Cc2ncc(C(F)(F)F)cc2Cl)s1` here?
Its Potency is 39.8 µM (active).

For `Cc1ccc(NC(=O)/C(C#N)=C/c2cc(C)n(-c3ccc(Br)cc3)c2C)cc1C`, which Potency is on record?
The Potency was 35.5 µM (active).

How did the Potency turn out when `CCOc1ccc(N2C(=O)/C(=C\c3ccc(OC)c(O)c3)S(=O)(=O)C2c2cccc([N+](=O)[O-])c2)cc1` (centres undefined) was run?
The Potency was “inactive”.

For `COCCn1c(-c2ccc(-c3ccc([N+](=O)[O-])cc3Br)o2)nc2c1c(=O)[nH]c(=O)n2CC(C)C`, which Potency is on record?
Its Potency is “inactive”.

`Nc1cccc2c1C(=O)N(CCOc1ccccc1F)C2=O` was tested. Which Potency did it give?
The Potency was “inactive”.

With `COc1ccc(OC)c(C(=O)NC2CCCc3c2cnn3-c2cc(C)cc(C)c2)c1` (centres undefined) as the compound, how does the Potency read?
Its Potency is “inactive”.

How did the Potency turn out when `COC(=O)C(=O)C/C(=N/Nc1ncnc2ccccc12)c1ccc(Cl)cc1` was run?
Its Potency is “inactive”.

How did the Potency turn out when `CCCN(C(=O)c1cccc(S(=O)(=O)N2CCCc3ccccc32)c1)C1CCS(=O)(=O)C1` (centres undefined) was run?
The Potency was “inactive”.

`CC(C)(C)c1ccc(SC2=C[C@@]3(O)CC[C@@H](O)[C@@](Sc4ccc(C(C)(C)C)cc4)(C2=O)[C@H]3O)cc1` was tested. Which Potency did it give?
Its Potency is 25.1 µM (active).

`CN(C)CCOCCOc1ccc(Cl)c2ccccc12` was tested. Which Potency did it give?
The Potency was “inactive”.

`COc1c2ccccc2nc2ccccc12` was tested. Which Potency did it give?
The Potency was “inactive”.

For `N=c1c(C(=O)NCCc2ccccc2)cc2c(=O)n3ccccc3nc2n1CC1CCCO1` (centres undefined), which Potency is on record?
Its Potency is “inactive”.

`CS(=O)(=O)c1nc(-c2ccc(Br)cc2)cc(-c2ccccc2)c1C#N` was tested. Which Potency did it give?
Its Potency is 28.2 µM (active).

`CCc1c(C2(O)CCCCC2)[nH]c2ccc(C(F)(F)F)cc12` was tested. Which Potency did it give?
The Potency was 25.1 µM (active).

Which Potency does the source give for `Cc1[nH]n(-c2nc(-c3ccc(Cl)cc3)cs2)c(=O)c1N=Nc1ccc(O)cc1` here?
Its Potency is 26.7 µM (active).

How did the Potency turn out when `CCc1ccc(C2=CC(c3cc(Br)ccc3F)n3ncnc3N2)cc1` (centres undefined) was run?
Its Potency is “inactive”.

For `O=C(Nc1ccc2nc3n(c(=O)c2c1)CCCC3)c1cc([N+](=O)[O-])ccc1F`, which Potency is on record?
Its Potency is 22.4 µM (active).

How did the Potency turn out when `CCc1ccc(C(=O)Cn2ccsc2=N)cc1` was run?
Its Potency is “inactive”.

Which Potency does the source give for `CC1C/C(=C\c2cccnc2)C(=O)/C(=C/c2cccnc2)C1` (centres undefined) here?
Its Potency is 11.2 µM (active).

How did the Potency turn out when `CCc1cc(=O)oc2c(CNCc3ccccc3F)c(O)c(Cl)cc12` was run?
Its Potency is “inactive”.

Which Potency does the source give for `COc1cc2c3nnc(-c4ccccc4)c-3cn(Cc3ccccc3F)c2cc1OC` here?
The Potency was “inactive”.

How did the Potency turn out when `Cc1cnc2c(c1)C(=O)c1ccccc1-2` was run?
Its Potency is “inactive”.

For `Cc1noc(C)c1CSCC(=O)Nc1ccc(S(C)(=O)=O)cc1`, which Potency is on record?
Its Potency is “inactive”.

For `COc1ccc(CC(=O)Nc2ccc3nc(Nc4cccc(Cl)c4)cc(C)c3c2)cc1OC`, which Potency is on record?
Its Potency is “inactive”.

`COc1ccc(NC(=O)CSc2n[nH]c(C(C)C)n2)c([N+](=O)[O-])c1` was tested. Which Potency did it give?
The Potency was “inactive”.

For `CCCCN(C(=O)C1CCC(CNS(=O)(=O)c2cccc3nsnc23)CC1)c1ccccc1` (centres undefined), which Potency is on record?
Its Potency is 39.8 µM (active).
